# Screening data as filed in PubChem.
# The list is not random: actives were taken first. Their share in the collection is about 0.92%.
# BLM helicase inh = Bloom syndrome helicase (human) inhibition; P54132; recombinant BLM DNA unwinding, fluorescence dequenching; Potency, µM (doses to about 56.1 µM), inactives show top-dose activity change, negative = inhibition, most hits filed as inhibitors; actives 0.2% (n = 350,000);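 further: plate controls were vehicle for no effect and no enzyme for full effect; nearly all actives have a fitted effect of over 35% in size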
# RECQ1 inh = inhibitors of human RECQ1 DNA helicase; P46063; actives 0.54% (n = 240,000); Potency, µM (top dose mostly 57.3 µM), inactives show at the top dose activity, negative = inhibition, usual class: inhibitors; RECQ1 DNA unwinding, red fluorescence kinetic read;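 further: plate controls were vehicle for no effect and no enzyme for full effect; nearly all actives have a fitted effect of over 30% in size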
#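 50 nM RECQ1T1 preincubated 15 min with compound in Tris pH 8.0 buffer with MgCl2, DTT, Tween-20 and 2.5 ug/ml poly(dI-dC); started with 200 nM TAMRA/BHQ-2 forked duplex and 2 mM ATP. Unwinding read as fluorescence (525/598 nm), two reads 2 h apart.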
# L3MBTL1 inh = blocks human L3MBTL1; Q9Y468; AlphaScreen L3MBTL1–H3K9me1 peptide binding; Potency, µM (series often up to 57.1 µM), without a hit: at the top dose activity, negative = inhibition, most hits filed as inhibitors; actives 0.66% (n = 230,000); further: nearly all actives have a fitted effect of over 60% in size
#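 AlphaScreen assay: L3MBTL1 (50 nM final) was preincubated 30 min at room temperature with biotinylated H3(1-15)K9me1 peptide (75 nM final), then 30 min with library compounds; streptavidin donor and nickel chelate acceptor beads (10 ug/mL final) added, 30 min dark.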
# WRN helicase inh = blocks human WRN helicase. WRN helicase unwinding, fluorescent forked duplex, kinetic. Q14191. AID 651768. actives 0.46% (n = 360,000). Potency, µM (titrated, usually from 114 µM), for inactives: at the top dose activity change, negative = inhibition, most hits filed as inhibitors; further: nearly all actives have a fitted effect of over 55% in size
#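 WRN at 20 nM final was preincubated with compound for 15 min at room temperature; reaction started with 100 nM forked duplex oligonucleotide carrying fluorophore and quencher plus 2 mM ATP (final). Unwinding followed kinetically by red fluorescence (ex 525/em 598 nm).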
# APEX1 inh = blocks human APE1 abasic DNA cleavage; P27695; recombinant APE1, TAMRA/BHQ-2 abasic DNA cleavage fluorescence; Potency, µM (top dose mostly 65.8 µM), for inactives: at the highest dose activity change, negative = inhibition, most hits filed as inhibitors; actives 0.35% (n = 350,000);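 further: plate controls were vehicle for no effect and reference inhibitor for full effect; nearly all actives have a fitted effect of over 55% in size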
#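 0.75 nM APE1 + cpd, 15 min RT; start w/ 50 nM TAMRA/BHQ-2 THF-abasic dsDNA; kinetic fluor 525/598 nm ×3 reads @60 s; Δ(read3−read1); normalized to DMSO and NSC13755 control wells.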
# * hit, by the source's call; i = inactive; ? = inconclusive; . = no result shown; [ ] = dose if it differs, or a comment. The call rests on the fitted dose curve; in most records, active means well fitted curve in the direction sought with a large enough effect; inconclusive means small, poorly fitted or top-dose-only effect, or another doubt; inactive means no such curve, though single readings can be large; an effect the other way counts as inactive or inconclusive. Unless noted, on the % scale 0 is the no-effect control and ±100 the full control effect; potency means the concentration at half of the fitted maximal effect.
SMILES,BLM helicase inh,RECQ1 inh,L3MBTL1 inh,WRN helicase inh,APEX1 inh
O=[N+]([O-])c1ccccc1/C=N\Nc1nccs1,0%,.,-11%,2%,19%
CCOc1ccc(C(=O)c2ccc(OC)c(O)c2O)cc1,-1%,i,.,.,13%
Oc1ccc(-c2csc(Nc3cccc4ccccc34)n2)cc1O,-8%,.,25µM*,-14%[11.6 µM],7%
Cc1nc2cnc(N(C)C)nc2n(Cc2cccs2)c1=O,2%,i,.,.,14%
CCN(CC)c1ccc(C=C2C(=O)OC3(CCCCC3)OC2=O)cc1,-4%,32µM*,-22%,50µM*,-5%
Cc1[nH]c2ccccc2c1C1=CC(=O)C=CC1=O,.,.,.,56µM*,.
CC(C)C1C(=O)N(S(C)(=O)=O)[C@H]2CCN(C(=O)/C=C/CN3CCCCC3)[C@@H]12 (stereo partly specified),6%,11%,.,.,6%
CC[n+]1ccc(/C=C/c2ccc(N(C)C)cc2)c2ccccc21,-28%,35µM*,25µM*,45µM*,10%
O=S(=O)(c1ccccc1)c1cc(O)ccc1O,-4%,i,-6%,-15%,-5%
CC(C)(C)[C@H]1COC(=O)[C@H](NC(=O)OCC2c3ccccc3-c3ccccc32)C/C=C\C[C@@H](CC(=O)N[C@@H](CO)Cc2ccccc2)C(=O)N1,.,.,4%,-8%,24µM*
CN(C)c1ccc(C(c2ccc(N(C)C)cc2)c2ccc([N+](=O)[O-])cc2)cc1,-12%,6%,28µM*,-6%,-6%
O=c1c(-c2ccc(O)cc2)coc2cc(O[C@@H]3O[C@H](CO)[C@@H](O)[C@H](O)[C@H]3O)cc(O)c12,4%,8%,.,.,-9%
O=[N+]([O-])c1ccc(O)c(-c2nn[nH]n2)c1,3%,3%,.,79µM*,-4%
COc1ccc2[nH]c(S(=O)Cc3ncc(C)c(OC)c3C)nc2n1 (stereo unspecified),-6%,.,.,.,.
O=C(O)c1ccc(-c2nc(-c3ccc(Cl)c(Cl)c3)cs2)cc1,-13%,-11%,.,10%,7%
COc1cccc([C@@H]2Oc3ccc(Br)cc3C[C@H]2OC(=O)Nc2ccc(OC(F)F)cc2)c1,-17%,-9%,.,.,-3%
CCc1ccc(NC(=O)CC2C(=O)N(c3cccc(C)c3)C(=O)N2Cc2cccs2)cc1 (stereo unspecified),-10%,.,.,.,.
CCCC(=O)OCCNc1cc(Sc2nc3ccccc3[nH]2)c2nonc2c1[N+](=O)[O-],-12%,-23%,0%,40µM*,9%
CCCCCn1c(=N)n(CC(O)COc2ccccc2OC)c2ccccc21 (stereo unspecified),1%,7%,5µM*,-11%,-1%
Cc1ccc(S(=O)(=O)c2ccc([N+](=O)[O-])o2)cc1,.,.,.,14µM*,.
O/C(=C\c1nc2ccccc2nc1/C=C(\O)c1ccccc1)c1ccccc1,-10%,-7%,.,45µM*,0%
C[C@H]1COC(=O)[C@H]2CCCN2C(=O)[C@@H](C)COC(=O)[C@H]2CCCN2C1=O,6%[12.4 µM],i[11.5 µM],.,.,23%[12.4 µM]
COc1ccc(C(=O)c2ccc(O)cc2)c(O)c1O,-8%,14µM*,.,.,?
CCOc1cc2c(C#N)c(N3CCCCC3)nc(N)c2c(N)n1,28µM*,-1%,.,-23%,-6%
CCCN1C(=O)/C(=C\C=C2/Sc3ccccc3N2CC)SC1=S,-1%,i,2%,.,9%
SMILES,BLM helicase inh,RECQ1 inh,L3MBTL1 inh,WRN helicase inh,APEX1 inh
Cc1ccc(C)c(N2CCN(C(=O)Cn3nc(Cc4cccnc4)c4ccccc4c3=O)CC2)c1,-6%,.,.,.,.
N=c1oc2c3c4c(cc2cc1C(=O)Nc1ccccc1)CCCN4CCC3,-4%,-12%,41%,56µM*,-1%
O=C(O)c1c(-n2cccc2)sc2c1CCCC2,0%,i,-3%,2%,3%
CO[C@H]1COC(=O)C/C=C\[C@@H](C)COC(=O)[C@@H](C)NC(=O)C/C=C\[C@@H]1C,0%[12.4 µM],-6%[11.5 µM],.,.,?
CN(C)C(=O)NC1c2ccccc2-c2ccccc21,1%,.,.,2%,40%
O=C1C(Cl)=C(NC2CCc3ccccc32)C(=O)c2ncccc21 (stereo unspecified),2.5µM*,11µM*,.,.,?
NC(=O)c1ccc([N+](=O)[O-])cc1,.,-7%,.,.,3%
Cc1cc2cc(CNS(=O)(=O)c3ccc4ccccc4c3)ccc2n1C,-12%,?,-14%,?,-8%
CC1(C)CC(=O)c2c(oc3ccc(NS(=O)(=O)c4cccc5cccnc45)cc23)C1,-5%,-5%,-13%,-4%,-10%
Cc1ccc(CN2C(=O)C(O)(c3c[nH]c4ccccc34)c3cc(Cl)ccc32)cc1 (stereo unspecified),-13%,.,.,.,.
CC(=O)Nc1sc2c(c1-c1nc3ccccc3s1)CN(C(C)C)CC2,.,.,16%,.,12µM*
Cc1cc(N)c2ccccc2[n+]1CCCCCCCCCCCCCC[n+]1c(C)cc(N)c2ccccc21,.,32µM*,.,.,-9%
CN1C=C/C(=C\c2cc[n+](C)c3ccccc23)c2ccccc21,?,-7%,.,40µM*,3%
Cc1cc(C)cc(-n2cccc2/C=C2/C(=N)N3C(=NC2=O)SN=C3S(C)(=O)=O)c1,32µM*,32µM*,.,-11%[11.6 µM],?
Cc1ccc(C(c2cc(Cl)c3cccnc3c2O)N2CCN(C)CC2)cc1 (stereo unspecified),-20%,.,.,?,-23%
CCn1cc(S(=O)(=O)c2ccccc2)c(=O)c2cc(F)c(N3CCCC3)cc21,1%,.,.,.,.
CN(C)c1nc(=NCc2cccs2)ss1,.,.,.,22µM*,.
O=C1CCC/C(=N\NC(=O)c2ccc(CSc3cccc4cccnc34)cc2)C1,-13%,28µM*,?,7%,19%
O=C1CCCN1CC1CCCN(Cc2nc(COc3ccccc3)no2)C1 (stereo unspecified),-6%,2%,-4%,0%,1%
Cc1nn(-c2ccc(N3CCCC3)nn2)c(C)c1CCC(=O)N1CCN(c2ccccc2F)CC1,2%,.,.,.,.
COc1cc(N=c2ssnc2Cl)cc(OC)c1,2%,5%,-9%[11.4 µM],50µM*,-8%
